From PubChem BioAssay (EPA / NIEHS)
Calls of active or inactive are those of the source. How the source made its calls: active means hit-call score of the fitted dose curve at least 0.9, where 1 is the maximum; inactive means score below 0.9.

Assays:
Conditions in all cases: mRNA level, 48 h; actives raise or lower the signal
[1] = read-out: Insulin Like Growth Factor 1 (IGF1), IGF1 (gene 3479); assay: LTEA_HepaRG_IGF1: Life Technologies and Expression Analysis (LTEA) Assay for Insulin Like Growth Factor 1 (IGF1) using HepaRG (AID 2283506)
Method in brief: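 Differentiated human HepaRG cells were dosed for 48 h in serum-free induction medium with 0.5% DMSO, eight half-log concentrations up to 100 uM, in duplicate. IGF1 mRNA was quantified by qRT-PCR normalized to ACTB, GAPDH, POLR2A; bidirectional fitting versus DMSO.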

[2] = read-out: Intercellular Adhesion Molecule 1 (ICAM1), ICAM1 (gene 3383); assay: LTEA_HepaRG_ICAM1: Life Technologies and Expression Analysis (LTEA) Assay for Intercellular Adhesion Molecule 1 (ICAM1) using HepaRG (AID 2283507)
Method in brief: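 HepaRG, 48 h exposure, 8-pt half-log series from 100 uM, 0.5% DMSO vehicle, duplicates. Readout: TaqMan qRT-PCR mRNA, housekeeping-normalized (ACTB/GAPDH/POLR2A). Bidirectional curve fit vs DMSO baseline.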

[3] = read-out: Insulin-like growth factor-binding protein 1 (IGFBP1), IGFBP1 (gene 3484); assay: LTEA_HepaRG_IGFBP1: Life Technologies and Expression Analysis (LTEA) Assay for Insulin-like growth factor-binding protein 1 (IGFBP1) using HepaRG (AID 2283508)
Method in brief: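 qRT-PCR mRNA read-out (TaqMan, Fluidigm array), normalised to three housekeeping genes; HepaRG cells, 48 h exposure, 8-pt half-log series from 100 uM, 0.5% DMSO vehicle; bidirectional curve fit vs DMSO baseline.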

[4] = read-out: Potassium channel subfamily K member 1 (KCNK1), KCNK1 (gene 3775); assay: LTEA_HepaRG_KCNK1: Life Technologies and Expression Analysis (LTEA) Assay for Potassium channel subfamily K member 1 (KCNK1) using HepaRG (AID 2283511)
Method in brief: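 Differentiated human HepaRG cells in serum-free induction medium were exposed in duplicate for 48 h to 8 half-log concentrations up to 100 uM in 0.5% DMSO. KCNK1 mRNA was measured by TaqMan qRT-PCR, normalized to ACTB, GAPDH and POLR2A, and fitted bidirectionally versus DMSO.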

[5] = read-out: Keratin 19 (KRT19), KRT19 (gene 3880); assay: LTEA_HepaRG_KRT19: Life Technologies and Expression Analysis (LTEA) Assay for Keratin 19 (KRT19) using HepaRG (AID 2283512)
Method in brief: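 HepaRG, 48 h chemical exposure, 8-pt half-log CRC from 100 uM, 0.5% DMSO vehicle, duplicates. Readout: TaqMan qRT-PCR of KRT19 mRNA, housekeeping-normalized (ACTB/GAPDH/POLR2A). Bidirectional fit vs DMSO baseline.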

[6] = read-out: JUN Transcription Factor, JUN (gene 3725); assay: LTEA_HepaRG_JUN: Life Technologies and Expression Analysis (LTEA) Assay for JUN Transcription Factor using HepaRG (AID 2283513)
Method in brief: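 Differentiated HepaRG cells were exposed to chemicals for 48 h in serum-free induction medium, 8 concentrations from 100 uM in half-log steps, 0.5% DMSO vehicle, in duplicate. JUN mRNA was quantified by TaqMan qRT-PCR, normalized to ACTB, GAPDH, POLR2A.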

[7] = read-out: Lipase C (LIPC), LIPC (gene 3990); assay: LTEA_HepaRG_LIPC: Life Technologies and Expression Analysis (LTEA) Assay for Lipase C (LIPC) using HepaRG (AID 2283514)
Method in brief: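 Differentiated human HepaRG cells in serum-free induction medium were exposed in duplicate for 48 h to eight concentrations (top 100 uM, half-log steps, 0.5% DMSO). LIPC mRNA was quantified by TaqMan qRT-PCR, normalized to ACTB, GAPDH and POLR2A, with bidirectional fitting versus DMSO.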

[8] = read-out: MicroRNA 122 (MIR122), gene 406906; assay: LTEA_HepaRG_MIR122: Life Technologies and Expression Analysis (LTEA) Assay for MicroRNA 122 (MIR122) using HepaRG (AID 2283516); further: the transcript read is the microRNA miR-122
Method in brief: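 Differentiated human HepaRG cells were exposed 48 h in serum-free induction medium to eight half-log concentrations (top 100 uM, 0.5% DMSO). Transcript level was measured by TaqMan qRT-PCR, normalized to ACTB, GAPDH and POLR2A, and fitted bidirectionally versus DMSO.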

[9] = read-out: matrix metalloproteinase-10 (MMP10), MMP10 (gene 4319); assay: LTEA_HepaRG_MMP10: Life Technologies and Expression Analysis (LTEA) Assay for matrix metalloproteinase-10 (MMP10) using HepaRG (AID 2283517)
Method in brief: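 HepaRG, collagen I, ~100,000 cells/well; serum-free induction medium; 48 h exposure, duplicate, 8-pt half-log to 100 uM, 0.5% DMSO. Readout: TaqMan qRT-PCR, normalized to ACTB/GAPDH/POLR2A; bidirectional fit vs DMSO.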

MYC, MYC (gene 4609) = assay: LTEA_HepaRG_MYC: Life Technologies and Expression Analysis (LTEA) Assay for MYC using HepaRG (AID 2283518)
Method in brief: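 qRT-PCR read-out of MYC transcript (Fluidigm TaqMan, housekeeping-normalized) after 48 h chemical exposure of HepaRG cells; eight concentrations, top 100 uM, half-log steps. Bidirectional curve fitting against 0.5% DMSO vehicle baseline.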

[10] = read-out: Paternally Expressed 10 (PEG10), PEG10 (gene 23089); assay: LTEA_HepaRG_PEG10: Life Technologies and Expression Analysis (LTEA) Assay for Paternally Expressed 10 (PEG10) using HepaRG (AID 2283520)
Method in brief: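 Differentiated HepaRG cells, plated 48 h then switched to serum-free induction medium, were exposed in duplicate for 48 h to eight half-log concentrations topping at 100 uM in 0.5% DMSO. PEG10 mRNA was quantified by TaqMan qRT-PCR, normalised to ACTB, GAPDH and POLR2A.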

[11] = read-out: Nuclear factor NF-kappa-B p105 subunit (Homo sapiens) (UniProt P19838); assay: LTEA_HepaRG_NFKB1: Life Technologies and Expression Analysis (LTEA) Assay for Nuclear Factor Kappa B Subunit 1 (NFKB1) using HepaRG (AID 2283521);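 on outcome: TaqMan qRT-PCR transcript normalised to ACTB GAPDH and POLR2A housekeeping genes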
Method in brief: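 Differentiated human HepaRG cells were exposed for 48 h in serum-free induction medium to eight concentrations (top 100 uM, half-log steps, 0.5% DMSO), in duplicate. NFKB1 mRNA was measured by TaqMan qRT-PCR, normalized to ACTB/GAPDH/POLR2A, and fitted bidirectionally against DMSO.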

[12] = read-out: Protein phosphatase 2A (PPP2R4), PTPA (gene 5524); assay: LTEA_HepaRG_PPP2R4: Life Technologies and Expression Analysis (LTEA) Assay for Protein phosphatase 2A (PPP2R4) using HepaRG (AID 2283522)
Method in brief: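 Differentiated HepaRG cells in serum-free induction medium were exposed in duplicate for 48 h to eight concentrations, top 100 uM with half-log dilutions, in 0.5% DMSO. PPP2R4 mRNA was quantified by TaqMan qRT-PCR, normalized to ACTB, GAPDH and POLR2A.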

[13] = read-out: Phosphatase and tensin (PTEN), PTEN (gene 5728); assay: LTEA_HepaRG_PTEN: Life Technologies and Expression Analysis (LTEA) Assay for Phosphatase and tensin (PTEN) using HepaRG (AID 2283523)
Method in brief: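 Differentiated human HepaRG cells, plated 48 h then switched to serum-free induction medium, were exposed in duplicate for 48 h to eight half-log concentrations up to 100 uM in 0.5% DMSO. PTEN mRNA measured by TaqMan qRT-PCR, normalized to ACTB/GAPDH/POLR2A, bidirectional fit versus DMSO.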

[14] = read-out: solute carrier (SLC22A1), SLC22A1 (gene 6580); assay: LTEA_HepaRG_SLC22A1: Life Technologies and Expression Analysis (LTEA) Assay for solute carrier (SLC22A1) using HepaRG (AID 2283524)
Method in brief: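 Human HepaRG cells were plated 48 h, switched to serum-free induction medium, then exposed in duplicate for 48 h to 8-point half-log series from 100 uM in 0.5% DMSO. SLC22A1 mRNA measured by qRT-PCR, normalized to ACTB/GAPDH/POLR2A, fitted bidirectionally versus DMSO.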

[15] = read-out: Interleukin 6 (IL6), IL6 (gene 3569); assay: LTEA_HepaRG_IL6: Life Technologies and Expression Analysis (LTEA) Assay for Interleukin 6 (IL6) using HepaRG (AID 2283509)
Method in brief: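 Differentiated human HepaRG cells, plated 48 h then switched to serum-free induction medium, were exposed in duplicate for 48 h to eight half-log concentrations up to 100 uM in 0.5% DMSO. IL6 mRNA measured by qRT-PCR, normalized to ACTB/GAPDH/POLR2A.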

[16] = read-out: matrix metalloproteinase-3 (MMP3), MMP3 (gene 4314); assay: LTEA_HepaRG_MMP3: Life Technologies and Expression Analysis (LTEA) Assay for matrix metalloproteinase-3 (MMP3) using HepaRG (AID 2283519)
Method in brief: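 Differentiated human HepaRG cells, plated 48 h on collagen I, were exposed in duplicate for 48 h in serum-free induction medium to eight half-log concentrations up to 100 uM in 0.5% DMSO. MMP3 mRNA was quantified by TaqMan qRT-PCR, normalised to ACTB, GAPDH and POLR2A.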

Nuclear factor NF-kappa-B p105 subunit (Homo sapiens), sequence (P19838 whole entry, looked up): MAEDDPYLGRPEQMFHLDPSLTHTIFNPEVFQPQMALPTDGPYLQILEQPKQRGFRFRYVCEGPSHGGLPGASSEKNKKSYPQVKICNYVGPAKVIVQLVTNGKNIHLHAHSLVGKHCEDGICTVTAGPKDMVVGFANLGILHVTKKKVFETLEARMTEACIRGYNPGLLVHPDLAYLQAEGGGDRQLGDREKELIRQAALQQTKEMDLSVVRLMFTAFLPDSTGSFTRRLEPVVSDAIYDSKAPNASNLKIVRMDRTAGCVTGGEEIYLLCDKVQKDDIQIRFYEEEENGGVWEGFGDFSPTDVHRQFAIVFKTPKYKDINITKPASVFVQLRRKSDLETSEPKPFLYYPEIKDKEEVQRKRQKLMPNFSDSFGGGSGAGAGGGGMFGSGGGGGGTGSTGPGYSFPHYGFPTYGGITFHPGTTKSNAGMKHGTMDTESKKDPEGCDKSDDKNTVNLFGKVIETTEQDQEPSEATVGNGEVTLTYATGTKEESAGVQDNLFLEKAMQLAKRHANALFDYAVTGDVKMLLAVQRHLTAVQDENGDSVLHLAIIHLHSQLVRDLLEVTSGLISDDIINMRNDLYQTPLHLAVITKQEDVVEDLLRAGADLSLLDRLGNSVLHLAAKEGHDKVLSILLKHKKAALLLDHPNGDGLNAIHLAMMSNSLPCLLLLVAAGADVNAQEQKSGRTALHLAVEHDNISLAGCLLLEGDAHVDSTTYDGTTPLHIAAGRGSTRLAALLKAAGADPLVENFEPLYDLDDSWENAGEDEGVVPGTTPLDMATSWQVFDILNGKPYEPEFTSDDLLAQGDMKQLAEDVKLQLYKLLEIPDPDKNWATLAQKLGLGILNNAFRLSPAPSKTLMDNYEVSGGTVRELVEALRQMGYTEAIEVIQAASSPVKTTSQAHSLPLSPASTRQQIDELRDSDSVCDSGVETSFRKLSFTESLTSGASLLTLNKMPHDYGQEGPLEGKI

CCc1cc(SCc2sc(-c3ccc(C(F)(F)F)cc3)nc2CN2CCN(c3ccc(OC)cc3)CC2)ccc1OCC(=O)O
AC50 [1]: 73.8 µM (active)
AC50 [2]: 92.9 µM (active)
AC50 [3]: 88.6 µM (active)
AC50 [4]: 9.11 µM (active)
AC50 [5]: 94 µM (active)
AC50 [6]: 88.8 µM (active)
AC50 [7]: 7.95 µM (active)
AC50 [8]: 93.4 µM (active)
AC50 [9]: 7.31 µM (active)
AC50 (MYC, MYC (gene 4609)): 7.43 µM (active)
AC50 [10]: 93.6 µM (active)
AC50 [11]: 91 µM (active)
AC50 [12]: 22.4 µM (active)
AC50 [13]: 24.6 µM (active)
AC50 [14]: 8.47 µM (active)

CC[C@H](C)C(=O)O[C@H]1C[C@@H](C)C=C2C=C[C@H](C)[C@H](CC[C@@H]3C[C@@H](O)CC(=O)O3)[C@H]21
outcome [1]: inactive
outcome [2]: inactive
outcome [3]: inactive
outcome [15]: inactive
outcome [5]: inactive
outcome [6]: inactive
outcome [7]: inactive
outcome [8]: inactive
outcome [9]: inactive
outcome (MYC, MYC (gene 4609)): inactive
outcome [16]: inactive
outcome [10]: inactive
outcome [11]: inactive
outcome [12]: inactive
outcome [13]: inactive
outcome [14]: inactive
